Screens: PubChem BioAssay, Sanford-Burnham Center for Chemical Genomics
NALP3 yeast inh – NALP3 inflammasome inhibitors in reconstituted yeast, primary screen, luminescence, uHTS; Yeast reconstituted NLRP3/ASC/caspase-1, beta-gal luminescence, 24 h; inhibition, % at 10 µM; actives 0.39% (n = 330,000); AID 2825, 2010;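 active means inhibition of 50% or more; inactive means inhibition below 50%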;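 further: plate controls were induced DMSO wells for no effect and uninduced yeast grown without galactose for full effect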
tim23-1 inh – growth inhibitors of tim23-1 mutant yeast, primary screen, luminescence, uHTS; S. cerevisiae tim23-1 growth, BacTiter-Glo luminescence, 24 h; inhibition, % at 20 µM; actives 1.3% (n = 330,000);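 active means growth inhibition of the mutant yeast at or above 50%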;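 further: temperature-sensitive mutant grown at 25 °C; plate controls were DMSO-treated mutant yeast for no effect and medium wells lacking yeast for full effect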
tim10-1 inh – growth inhibitors of tim10-1 mutant yeast, primary screen, luminescence, uHTS | S. cerevisiae tim10-1 ts strain growth, BacTiter-Glo, 24 h | actives 2.2% (n = 330,000) | inhibition, % at 20 µM | AID 463190, 2010;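 active means inhibition of at least 40%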;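 further: mutant grown at 25 °C; 0% = DMSO wells with yeast and 100% = wells holding no yeast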
TIM10 inh – growth inhibitors of isogenic TIM10 control yeast, primary screen, counter-screen for tim10-1 yeast inhibitor project, luminescence, uHTS; AID 463195, 2010; actives 1.4% (n = 330,000); inhibition, % at 10 µM; S. cerevisiae TIM10 strain growth, BacTiter-Glo luminescence, 24 h;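 active means inhibition of 40% or more at the single tested concentration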;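 further: wild-type TIM10 isogenic control strain grown at permissive 25 °C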
NALP1 yeast inh – NALP1 inflammasome inhibitors in reconstituted yeast, colorimetric, S. cerevisiae, triplicate retest | S. cerevisiae NALP1/ASC/caspase-1 growth, X-gal OD620, 72 h | inhibition, % at 10 µM | actives 0.61% (n = 280,000); in the data active means inhibition mostly above about 24%, no sharp cut-off; inactive means mostly below about 32%
tim10-1 conf – growth inhibitors of tim10-1 mutant yeast, confirmation, single concentration, luminescence, S. cerevisiae; inhibition, % at 20 µM; S. cerevisiae tim10-1 ts strain growth, BacTiter-Glo, 24 h; actives 56% (n = 7,400); shares compounds with tim10-1 inh;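 active means inhibition of yeast growth at or above a set limit in either of two repeat tests at 20 µM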;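 further: tim10-1 mutant grown at permissive 25 °C to find synthetic lethal compounds; 0% = DMSO yeast wells and 100% = medium wells without yeast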
Numbers without * were called inactive; / = not tested or not shown. The list is not random: actives were taken first. Their share in the collection is about 4%.

SMILES	NALP3 yeast inh	tim23-1 inh	tim10-1 inh	TIM10 inh	NALP1 yeast inh	tim10-1 conf
CCOc1ccc(S(=O)(=O)NCc2cccs2)cc1	14	21	23	8	18	/
CC(=O)c1cc(F)c(N2CCCC2)cc1C	45	17	-12	-12	33	/
CCc1cc(C(=O)N2CCN(c3ncc(C(F)(F)F)cc3Cl)CC2)sc1C	13	26	42*	5	-7	35*
Cc1ccc(N2C(=O)CC(Sc3cccs3)C2=O)cc1 (centres undefined)	32	29	45*	18	2	49*
C/C(CCc1oc2ccc(Cl)cc2c1-c1ccc(C)o1)=N\O	7	26	42*	37	23	43*
COc1ccc(CN2C(=O)c3ccccc3C2=O)cc1C(=O)N(C)CC(=O)Nc1ccc(F)cc1	6	14	13	6	/	/
COc1cccc(/C=N/Nc2nc(Nc3ccccc3)nc(-n3nc(C)cc3C)n2)c1O	47	42	45*	14	-9	27
CCCCCCC(=O)O	3	4	10	7	/	/
Cc1nn(C(C)C(=O)c2cccc(Cl)c2)c(C)c1[N+](=O)[O-] (centres undefined)	6	4	-9	-14	10	/
COc1cc(OC)cc(C(=O)Nc2nc(-c3ccccc3)c(-c3ccccc3)o2)c1	-24	10	44*	21	13	33*
CC(C)N(C(=O)N1CCN(c2ccnc3cc(Cl)ccc23)CC1)C(C)C	12	43	40*	23	8	29*
C[C@H]1CN=C(N(C)C)N1CC1CCCCC1	16	2	5	6	/	/
CCC1CCCCN1C(=O)CSc1nnc(CNC(=O)COc2ccc(Cl)cc2)o1 (centres undefined)	-17	26	40*	24	-5	20
CC(C)(C)c1ccc(C(=O)NC2CCS(=O)(=O)C2)cc1 (centres undefined)	12	4	-8	-14	-152	/
CCS(=O)(=O)N1Cc2ccccc2CC1C(=O)Nc1nc(C)cs1 (centres undefined)	9	7	14	20	-2	/
O=C1CC(N2CCN(c3ccccc3)CC2)C(=O)N1c1ccc(Cl)cc1 (centres undefined)	3	22	17	2	25	/
CC(=O)Nc1ccc(C(=O)OCC(=O)c2cccc([N+](=O)[O-])c2)cc1	0	11	-12	-1	31	/
O=C(Oc1cc2oc(=O)c3c(c2cc1Cl)CCCC3)c1cccs1	25	31	43*	23	16	17
CCCCN1C(=O)C2(NNc3ccccc3O2)c2ccccc21 (centres undefined)	8	33	43*	31	10	19
COc1ccc(NC(=S)N(CCC(C)C)C2CCN(C(C)C)CC2)cc1	22	-7	3	4	10	/
OC1(c2ccc(OC(F)F)cc2)CSC(=Nc2cccnc2)N1C1CC1 (centres undefined)	12	-1	41*	-10	3	24
CC(Cc1cccs1)NC(=O)Nc1ccc(Cl)cc1 (centres undefined)	27	25	36	13	-28	/
CCOc1cc2nc3c4ccccc4n(C)c3nc2cc1OCC	22	20	47*	11	23	17
Cc1ccc2oc(C(=O)N3CCN(CC(=O)NC(C)C)CC3)c(C)c2c1	14	-4	-6	-6	10	/
O=S(=O)(c1ccc2c(c1)OCCO2)N1CCC(n2nnc3cc(F)ccc32)CC1	22	34	42*	35	40	30
SMILES	NALP3 yeast inh	tim23-1 inh	tim10-1 inh	TIM10 inh	NALP1 yeast inh	tim10-1 conf
Cc1[nH]c(-c2ccc(F)cc2)cc1C(=O)N1CCN(c2ccccc2F)CC1	-14	49	47*	15	24	40*
Cn1nccc1C(=O)OCC(=O)Nc1cccc(Cl)c1	26	10	-6	5	/	/
COc1cccc(NC(=O)COC(=O)c2cc(=O)c3ccccc3o2)c1	4	-11	-9	-3	/	/
CCc1ccc2nc3sc(C(=O)N4CCc5ccccc54)c(N)c3cc2c1	1	-2	13	12	1	/
O=C(Nc1cccc(Cl)c1)N1CCN(c2ncccn2)CC1	19	25	1	16	2	/
CCOc1ccccc1CNC(=O)c1ccc(NC(=O)C2=C(C)OCCS2)cc1	16	20	33	-20	7	/
S=c1[nH]c(-c2ccc(Cl)cc2)cs1	-3	33	48*	12	-16	17
C/C(=N\NC(=O)c1ccco1)c1cc2ccccc2o1	10	17	-4	14	22	/
Cc1cccc(C(=O)CC(=O)c2cc(Cl)ccc2O)c1	-1	41	47*	29	22	63*
CC(NC(=O)C12CC3CC(CC(C3)C1)C2)c1ccc2c(c1)OCCO2 (centres undefined)	9	24	45*	8	6	25
COc1ccc(OC)c(NC(=O)CCN2CCN(c3ccccc3OC)CC2)c1	8	0	-10	4	11	/
CCN1C(=NCCc2cccs2)N[C@@H](c2cccs2)C(C(=O)OC)=C1C	21	14	16	7	26	/
CCOc1ccc(N(C)S(=O)(=O)c2ccc(C)c(C(=O)N3CCN(Cc4ccc5c(c4)OCO5)CC3)c2)cc1	16	15	2	2	/	/
COc1ccc2[nH]c(C(=O)N3CCN(c4ccccc4F)CC3)c(C)c2c1	22	45	47*	19	12	33*
Cc1cccn2c(=O)c(C=O)c(N3CCN(c4ccc(F)cc4)CC3)nc12	23	28	49*	33	0	36*
Cc1ccc(S(=O)(=O)N(Cc2ccccc2)c2ccccc2C(=O)NCc2cccnc2)cc1	-5	24	41*	14	4	8
Cc1ccc2cc(C)c3nnc(SCC(=O)c4cccs4)n3c2c1C	-4	38	40*	16	16	15
O=C(NC(=S)Nc1ccc(N2CCOCC2)cc1)c1cccc(Cl)c1	25	46	41*	22	24	24
